# HCMV inh: human cytomegalovirus inhibition | 4.5% of 410,000 active | AID 1259415 | HFF cells, HCMV-luciferase reporter, 72 h; active compounds read low | activity change, negative = inhibition, % at 57.5 µM; in the data active means activity change below about -60%; inconclusive means no clear call, values can overlap the other calls; inactive means above about -39%
#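 Human foreskin fibroblasts infected with luciferase-reporter HCMV at MOI 1 PFU/cell, compounds at two doses. Luciferase measured 72 h post infection; normalized to buffer-only basal and Salinomycin (10uM) controls.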
# Vaccinia mCherry: vaccinia inhibition (mCherry reporter); Vaccinia virus mCherry reporter infection, fluorescence; Potency, µM (highest dose often 36.5 µM), usual class: inhibitors; 0.63% of 310,000 active; AID 720579; calls by dose curve; tested in A549 cells; further: nearly all actives have a fitted effect of over 35% in size
# FMDV antiviral: antivirals against foot and mouth disease virus; FMDV antiviral cell-based qHTS; Potency, µM (top dose mostly 57.9 µM), most hits filed as inhibitors; 1.2% of 410,000 active; calls by dose curve; tested in HEK293T cells; further: read-out not given here; nearly all actives have a fitted effect of over 45% in size
# HCV inhibitor: HCV inhibition; Huh7.5.1 HCVcc-Cre infection, luciferase reporter, 44 h; Potency, µM (highest dose often 41.8 µM), hits mostly inhibitors; 3.4% of 340,000 active; active means well fitted inhibition curve with a large enough effect; inconclusive means small, poorly fitted or top-dose-only effect, or another doubt; inactive means no such curve, though single readings can be large or run the other way
#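 Reporter virus HCVcc-Cre (~0.5 moi) infects cells exposed to compound; seeding density 1,000 cells/well with 4 h settling beforehand. Luminescence, 15 sec read, taken 44 h post-infection following a 15 min RT substrate incubation.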
# Vaccinia Venus: inhibitors of vaccinia virus (Venus reporter). Vaccinia virus Venus reporter expression, fluorescence. Potency, µM (titrated, usually from 36.5 µM), actives largely listed as inhibitors. 0.46% of 330,000 active. AID 720580; calls by dose curve; tested in A549 cells; further: nearly all actives have a fitted effect of over 30% in size
# Numbers stand for hits; - = inactive; ? = inconclusive; . = not tested or not shown; ! = a repeat was not active; [ ] = dose if it differs, or a comment. This is a sample that favours compounds with a hit; in the whole collection about 7.3% have one here.
SMILES,HCMV inh,Vaccinia mCherry,FMDV antiviral,HCV inhibitor,Vaccinia Venus
COC(/C(=N/O)c1ccc(Cl)cc1)c1ccccc1 (centres undefined),-94,?,-,-,?
CC(C)=CCc1c(O)cc2c(=O)c3ccc(O)cc3oc2c1O,-,-,-,?,-
C/C(=N\Oc1cccc(F)n1)c1ccc(Cl)cc1Cl,-,.,-,-,-
CCOc1ccc(NC(=O)c2cc3c(C)nn(-c4ccccc4)c3s2)cc1,-66,?,?,.,?
O=C(CCCN1C(=O)/C(=C\c2cccs2)SC1=S)NNC(=O)c1ccncc1,-61,-,-,-,-
NC(Cc1ccc(F)cc1)c1csc(NC(=O)NC(c2ccccc2)c2ccccc2)n1 (centres undefined),-103,?,?,.,?
O=C(CN1CCC(NC(=O)Cc2ccccc2)CC1)Nc1ccccc1Br,-64,.,?,?,.
CCN(Cc1ccccc1)S(=O)(=O)c1ccc(C(=O)Nc2nnc(-c3ccccc3OC)o2)cc1,-60.8,-,-,-,-
COc1ccc2[nH]c(C(=O)N/N=C/c3ccc(O)cc3O)cc2c1,-89.7,?,-,?,?
CCCc1cc(=O)n2nc(N3CCC(C(=O)N4CCN(c5ccc(OC)cc5)CC4)CC3)sc2n1,-86.8,.,?,?,.
CCc1ccc(C(=O)c2cn(CC(=O)Nc3ccc4c(c3)OCO4)c3ccc(CC)cc3c2=O)cc1,-88,-,-,.,-
Cc1ccc(NC(=O)CSc2nc(-c3ccco3)nc3cc(=O)[nH]n23)cc1,-,-,-,.,-
O=C(Nc1ccc(Oc2cccnc2)cc1)c1ccccc1F,-86.2,.,-,?,.
CCn1cc(CN2CCC(C(=O)Nc3cccc(-c4cccc(OC)c4)c3)CC2)cn1,-,-,-,-,-
Cc1nn(C(=O)c2ccccc2F)c(C)c1S(=O)(=O)N1CCOCC1,-,-,-,.,-
CCN(CCC#N)c1ccc(/C=C/c2ccnc3ccccc23)cc1,.,-,.,.,-
COc1cc(NC(=O)C2(C)CCN2C(C)C)cc(OC)c1OC (centres undefined),-,-,-,.,-
CCCCC(=O)N/N=C/c1ccc(-c2ccc([N+](=O)[O-])cc2)o1,?,-,-,?,-
CCn1c(COc2ccc(=O)n(-c3ccccc3)n2)nnc1SCc1ccc(C)cc1,-,.,-,-,.
Cc1c(Cl)cccc1NC(=O)Nc1nnc(N(C)C2CCCCC2)s1,-,-,-,.,-
C[C@@]12CCC(=O)C[C@@H]1CC[C@@H]1[C@@H]2CC[C@]2(C)C(=O)CC[C@@H]12,.,-,-,.,-
Nc1ccc(N=Nc2ccccc2)c(N)n1,-102,-,-,-[8.37 µM],-
COC(=O)c1cc2c(ccn2-c2ccc(F)cc2)n1Cc1ccc(OC(C)=O)cc1,-,-,-,8.91µM,-
Cc1cc(C)c(S(=O)(=O)N2CCN(C(=O)c3ccc(-n4cncn4)c([N+](=O)[O-])c3)CC2)c(C)c1,-,-,-,-,-
CC1CCCC(C)N1C(=O)COC(=O)c1cc(=O)[nH]c2ccccc12 (centres undefined),-,-,-,?,-
SMILES,HCMV inh,Vaccinia mCherry,FMDV antiviral,HCV inhibitor,Vaccinia Venus
COC(=O)[C@@H]1CC[C@H](C)[C@@H](c2ccc(C)cc2)N1C(=O)c1ccc(/C=N/OCC[C@@H]2C=C[C@H](OC(C)=O)[C@@H](COC(C)=O)O2)cc1,.,.,.,-[8.37 µM],.
CCCC(=O)Nc1ccc(C2C(=O)c3ccccc3C2=O)cc1,-,-,10µM,5µM,-
CCNC(=O)c1cnc2sc(N3CCC(C)CC3)nn2c1=O,-,-,-,.,-
Cc1ccc(-c2nc(CSCC(=O)NCCN3CCN(Cc4ccccc4)CC3)c(C)o2)cc1,-65,.,?,13µM,.
O=C(CCNC(=O)C1CCN(S(=O)(=O)c2ccccc2)CC1)NCc1ccc(Cl)cc1Cl,-74.6,.,?,-,.
COc1ccc(S(=O)(=O)N2CCN(Cc3ccccc3)CC2)c(C)c1,-,.,-,-,.
Cc1ccc(-n2c(=O)c3oc4ccccc4c3n(CC(=O)Nc3ccccc3)c2=O)cc1C,-66.5,-,-,.,-
O=C(Cc1coc2ccc3ccccc3c12)Nc1nnc(C2CC2)s1,-77,13µM,-,?,-
Cc1ccc(Cn2ncc3c(NCCN(C)C)ncnc32)cc1,-,.,-,-,.
NC(Cc1cnc[nH]1)C(=O)Nc1ccc2ccccc2c1 (centres undefined),.,-,-,.,-
Cc1ccc(NC(=O)c2cnc3sc(N4CCOCC4)nn3c2=O)cc1N(C)C,-,?,32µM,.,?
Cc1onc(-c2c(F)cccc2Cl)c1C(=O)O/N=C(\N)c1ccc([N+](=O)[O-])o1,-62,?,-,?,?
COc1ccccc1C(=O)NC(=S)Nc1cccnc1Cl,-,-,-,11µM,-
CC(C)C[C@H]1CN([C@@H](CC(C)C)CN2CCCC2CN2C(=S)NC[C@@H]2Cc2ccc(O)cc2)C(=S)N1CCc1ccccc1 (some centres undefined),-80,-,-,?,-
C/C(=N\Nc1cc(C)nc(-c2ccccc2)n1)c1cccc([N+](=O)[O-])c1,-,.,?,?,.
CCCCN(C(=O)CSc1nnc(Nc2ccc(C)c(C)c2)s1)c1c(N)n(Cc2ccccc2)c(=O)[nH]c1=O,-,?,-,10µM,?
C/C(=N\Nc1cc(N2CCOCC2)nc(C)n1)c1ccc(F)cc1,-,-,-,?,-
CCSc1nc2cc(OC)c(OC)cc2c(=O)n1CC,-,?,-,5µM,-
O=C(NCCc1ccc(Cl)cc1)c1ccc2c(c1)N(Cc1ccc(F)cc1Cl)C(=O)CS2,-64,-,-,.,?
Cc1ccc2ccc3cc(C(=O)Nc4ccc(C)c(F)c4)nc3c2[nH]1,-75.6,-,-,.,-
CCc1cccc(NC(=O)c2ccc3c(=O)n4nc(Nc5ccccc5OC)sc4nc3c2)c1,-88,4µM,-,.,4µM
COc1cc2c(cc1NC(=O)c1ccc3c(c1)OCO3)oc1ccccc12,-,-,.,14µM,-
O=C(CNC(=O)c1ccccc1)OCC(=O)N1N=C(c2ccc(Cl)cc2)CC1c1ccco1 (centres undefined),-,.,-,-,.
CC(C)C[C@@H]1NC(=O)[C@H](CCCN)NC(=O)[C@H](C(C)C)NC(=O)[C@@H]2CCCN2C(=O)[C@@H](Cc2ccccc2)NC(=O)[C@H](CC(C)C)NC(=O)[C@H](CCCN)NC(=O)[C@H](C(C)C)NC(=O)[C@@H]2CCCN2C(=O)[C@@H](Cc2ccccc2)NC1=O,.,4.5µM,6.3µM,.,?
Cc1ccc(C(=O)Nc2ccc(N3CCN(C(=O)c4cccs4)CC3)cc2)c(Cl)c1,?,-,-,?,-
SMILES,HCMV inh,Vaccinia mCherry,FMDV antiviral,HCV inhibitor,Vaccinia Venus
c1ccc(Nc2ccc3ccccc3c2)cc1,?,-,-,-,-
CC(C)(C)c1ccc(-n2ncc3c2CCCC3NC(=O)CCCn2cncn2)cc1 (centres undefined),?,-,-,?,-
COc1ccc(S(=O)(=O)c2ccc(OC)cc2)cc1,-,-,-,-,-
CCc1ccc(NC(=O)C(C)OC(=O)c2c(C)nn(Cc3ccccc3)c2Cl)cc1 (centres undefined),-,-,?,11µM,-
COc1cc2c(cc1NC(=O)C(C)NCc1ccccc1)oc1ccccc12 (centres undefined),-,-,-,?,-
CC(=O)Nc1c(C)nn(-c2ccc([N+](=O)[O-])cc2)c1C,-,-,-,-,-
CC(=O)Nc1cccc(-c2ccnc3c2CC(C)(C(=O)NCCc2ccccc2)O3)c1 (centres undefined),-88.2,-,-,.,-

# Source: PubChem (National Center for Advancing Translational Sciences (NCATS))
